Laboratory results published in the supplement of paper PMC3334620.
The full ranking holds about 33,000 sequences; the median of “E-score (-0.5 to 0.5)” is about -0.0059, and the highest 2% start at about 0.26. The list comes from a sample in which the highest values are over-represented; it also holds similar and randomly drawn sequences.

target: T1, Cin5 (UniProt P40917); assay: PBM E-score (8-mer binding enrichment) (E-score (-0.5 to 0.5)); higher = stronger / more preferred TF binding; settings: protein concentration: 100 nM; construct: GST-full length
T1 sequence: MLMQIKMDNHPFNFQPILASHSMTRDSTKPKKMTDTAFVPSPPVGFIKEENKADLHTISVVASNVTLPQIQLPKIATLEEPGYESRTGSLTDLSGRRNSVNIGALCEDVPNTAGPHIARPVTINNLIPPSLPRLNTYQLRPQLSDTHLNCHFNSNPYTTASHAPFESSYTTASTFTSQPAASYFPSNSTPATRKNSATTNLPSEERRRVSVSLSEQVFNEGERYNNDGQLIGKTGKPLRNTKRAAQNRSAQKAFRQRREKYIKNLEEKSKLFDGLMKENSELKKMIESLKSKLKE
In short: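 Each ungapped eight-base word and its reverse complement, pooled, received an E-score from the Universal PBM Analysis Suite. Underlying scans, normalised with masliner, recorded fluorescent anti-GST bound to GST-tagged yeast transcription factors. These were applied at about 100-200 nM to universal all-10-mer Agilent arrays double-stranded by primer extension.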

Row | Sequence | PBM E-score
1 | ATTACATC | 0.31
2 | ATAATCAT | 0.377
3 | AAGCCAAT | 0.122
4 | ATTACAGG | 0.244
5 | GGTAAGAA | 0.011
6 | CACGTAAA | -0.0217
7 | ACATCAGC | 0.0733
8 | ATTAAATG | 0.245
9 | ATTTGTAG | 0.136
10 | ATGAATGC | 0.167
11 | TAATAATA | 0.274
12 | TCTGCACA | -0.00335
13 | AACAATTA | 0.295
14 | GGCATCTA | -0.0103
15 | AGTTGAAA | -0.0098
16 | AATATTCA | 0.24
17 | GTACGTAA | 0.397
18 | TATAGTGA | -0.0129
19 | ATGAATAG | 0.148
20 | CCGCTTAC | 0.334
21 | ATCGGAAC | 0.267
22 | ACTACGTC | 0.00455
23 | ACATAAAC | 0.263
24 | AATTTACG | 0.234
25 | GACCTTCC | -0.147

Row | Sequence | PBM E-score
26 | GAAATTAA | 0.273
27 | ATATTACG | 0.376
28 | GATTAATA | 0.348
29 | CCGCATAA | 0.283
30 | ATATAAAC | 0.255
31 | CAAGTGAG | -0.036
32 | ATACATAG | 0.159
33 | AGCATCTA | 0.00891
34 | CCAAAGAC | -0.185
35 | CACATAAC | -0.00529
36 | GTTTTATA | 0.148
37 | CTACACCA | -0.00077
38 | CCCTATGC | 0.0135
39 | CATAATAA | 0.0985
40 | TAATCAAA | 0.329
41 | AGACAATA | 0.279
42 | CCTGATTA | 0.252
43 | CGCTTAGA | -0.0919
44 | ACATTATG | 0.106
45 | GAACAGGA | -0.126
46 | CACTAATA | 0.158
47 | TTATCAAA | 0.298
48 | AGCAGTGA | 0.2
49 | AATTTTCC | 0.289
50 | ATGATTTA | 0.268

Row | Sequence | PBM E-score
51 | CTGTAAGC | 0.0794
52 | CTTCAGTA | 0.0297
53 | TCGAAGAA | 0.014
54 | ATTTCGAA | 0.188
55 | GCTATCCC | -0.129
56 | CGTGATTC | -0.0445
57 | ATTTTTCC | -0.0233
58 | GTTACGGA | -0.122
59 | ACGGCAAG | -0.0312
60 | AAGATTCT | -0.106
61 | CAAGGTGA | -0.0314
62 | ACTATTTC | 0.228
63 | GCGAGACC | -0.127
64 | AAATTCCA | 0.295
65 | ATTGATTA | 0.317
66 | CTGATGAA | 0.0259
67 | ACGTCATG | 0.228
68 | CTACTTCA | -0.0153
69 | GTTAGTAA | 0.111
70 | CGTATTAA | 0.106
71 | TAATATGA | 0.262
72 | GTGCCAAC | -0.0934
73 | CTCGTAAG | 0.304
74 | ATTATAAA | 0.195
75 | CACTATGG | -0.15

Row | Sequence | PBM E-score
76 | GAGGTTAA | -0.0963
77 | CAATTATG | 0.141
78 | ACCGCCGC | -0.101
79 | ATGTCATA | 0.299
80 | GCGATTCA | 0.0512
81 | GCCACATA | 0.064
82 | ATAACGTA | 0.313
83 | CATTCTGG | 0.0333
84 | GATCATAA | 0.241
85 | ACACGTAG | -0.151
86 | GCAATACC | 0.0147
87 | GCGTCAGC | -0.102
88 | GTATTAGA | 0.234
89 | GCCGCTCC | -0.305
90 | ACGCACTA | 0.0242
91 | AATAGTAA | 0.27
92 | ATCTGAAT | 0.0915
93 | CCCTGCAA | -0.132
94 | ATTACAGA | 0.0804
95 | GGGGTTAA | -0.0418
96 | ATTGCTGA | 0.115
97 | AGGCCACG | -0.155
98 | GATTATGC | 0.172
99 | AGGAACGA | -0.244
100 | TAAACTAA | 0.252

Row | Sequence | PBM E-score
101 | CTTACTTA | 0.25
102 | CTCAGCAA | 0.0669
103 | AAGCAACA | 0.162
104 | TATGTCGA | 0.0777
105 | GAACGGAA | 0.176
106 | ATAGTGTC | 0.0674
107 | AGTCTCAG | -0.123
108 | TATTAATA | 0.297
109 | ATCTGCGA | 0.00217
110 | CGACGTCC | 0.0493
111 | CATGATTC | -0.0303
112 | CTTATAAA | 0.154
113 | ATTACGGG | 0.103
114 | ATTTATAC | 0.253
115 | AAGAGAAA | -0.0461
116 | GACATACA | 0.314
117 | AATTACAT | 0.322
118 | ATTTAGTA | 0.303
119 | AGTATAAT | 0.301
120 | ATACTGAC | 0.192
121 | CCGCATGA | -0.136
122 | AAAAATTG | -0.0306
123 | CTTAGCTA | 0.151
124 | CTGCAAAC | -0.149
125 | AGCTGCTA | -0.0218

Row | Sequence | PBM E-score
126 | ACTGCCAC | -0.012
127 | AATTAGAC | 0.0847
128 | AAATGGTA | 0.268
129 | CAATTCCC | 0.112
130 | GACGTACC | -0.0136
131 | GCTCCCGA | -0.217
132 | GTACTCTA | -0.0538
133 | CACCCGGC | -0.351
134 | GAAGCAGC | -0.162
135 | ATACAAAT | 0.22
136 | CTTTATAA | -0.0352
137 | GAATGGAA | 0.181
138 | GATACTGA | 0.124
139 | GTGGGGTA | 0.181
140 | ATTATTAG | 0.0574
141 | AACATAAA | 0.0668
142 | GAGACGAA | 0.0297
143 | AATACGTG | -0.0461
144 | CCGGTTGC | 0.00629
145 | AATTACAC | 0.0804
146 | ATAAGCAT | 0.118
147 | ATTAGCTA | 0.3
148 | CTAATACA | 0.161
149 | CAATCCCC | 0.0168
150 | ATTGAATA | 0.277

Row | Sequence | PBM E-score
151 | ATTGTTAG | 0.109
152 | AATATTTC | 0.18
153 | AGAGGACC | -0.22
154 | AGCGCTTA | 0.157
155 | GGGATTAC | 0.264
156 | GGTTGAAA | -0.00909
157 | ATTGGGTG | 0.282
158 | AATTATGT | 0.304
159 | CTGTCAGC | 0.148
160 | AGTATTCA | 0.165
161 | AATATGAA | 0.258
162 | TACTAATA | 0.193
163 | AGTACGAA | 0.167
164 | CCTGAAAA | -0.101
165 | GTGTATTA | 0.273
166 | GCCTCCTA | -0.264
167 | CGGATTAC | 0.122
168 | ACACATAC | 0.0411
169 | AATTTATC | 0.27
170 | AATTATCC | 0.133
171 | CAGGGCGC | -0.0291
172 | GCGCACGC | -0.12
